Measurements as given in PubChem BioAssay (Tox21).
“And” between values parts separate entries of the source, which are not always exact repeats. Equal entries are not always repeated. Inconclusive results are not listed. A call without a number means that no potency is given here. The source holds several records for some structures; these can differ, active in one and inactive in another. The source made the active and inactive calls. Calls follow the shape of the dose curve; as a rule, active = well fitted inhibition curve with a large enough effect in the repeat runs; inconclusive = weak or mixed curves; inactive = no such curve, though single readings can be large or run the other way.

These compounds were tested against Cytochrome P450 2D6 (Homo sapiens) (UniProt P10635) (assay: Cytochrome P450 Family 2 Subfamily D Member 6 (CYP2D6) small molecule antagonists: luciferase reporter qHTS assay (AID 1671196; also: nearly all actives have a fitted effect of over 50% in size)). Details: P450-Glo CYP2D6 enzyme assay, luciferin luminescence, 1 h; series mostly up to 115 µM.
Text: U.S. Tox21 Program National Center for Advancing Translational Sciences [NCATS] U.S. Environmental Protection Agency [EPA] National Institutes of Environmental Health Sciences [NIEHS] National Toxicology Program [NTP] U.S. Food and Drug Administration [FDA] Tox21 Assay Overview: Cytochrome P450 (CYP) enzymes are membrane-bound hemeproteins that play a key role in metabolism of drugs and xenobiotics. Evaluation of the effect of chemicals on CYP isozymes is useful to minimize the adverse drug reactions and toxicities in drug development process. Tox21 chemicals were tested for their effect on CYP enzyme activities by using P450-Glo (TM) screening systems (Promega Corporation, Madison, WI). These systems provide a luminescent method containing proluciferin substrates and are converted to luciferin products by CYP isozymes. The luciferin products formed are detected with a luciferin detection reagent, and the amount of light produced is proportional to CYP activity. P450-Glo (TM) CYP2D6 screening system (Catalog. No. V9890) was used to detect the compounds that interfere in CYP2D6 activity.
Tox21 Assay Protocol Summary: Two ul of enzyme-substrate mix was dispensed into medium binding white/solid 1536-well plates (Greiner Bio-One North America Inc., Monroe, NC) using a BioRaptr Flying Reagent Dispenser (FRD, Beckman Coulter, Brea, CA). […] The assay plates were incubated at room temperature for 10 min. Then 2 ul of NADPH regeneration solution was added to each well of the assay plates using an FRD and incubated at room temperature for 1 h. The reaction was stopped by adding 4 ul of detection reagent using an FRD and after 20 min incubation at room temperature the luminescence signal was measured using a ViewLux plate reader (Perkin Elmer, Shelton, CT). Data were expressed as relative luminescence units.
Potency is read from the fitted curve at half-maximal effect.

Cytochrome P450 2D6 (Homo sapiens), sequence (P10635 whole entry, looked up): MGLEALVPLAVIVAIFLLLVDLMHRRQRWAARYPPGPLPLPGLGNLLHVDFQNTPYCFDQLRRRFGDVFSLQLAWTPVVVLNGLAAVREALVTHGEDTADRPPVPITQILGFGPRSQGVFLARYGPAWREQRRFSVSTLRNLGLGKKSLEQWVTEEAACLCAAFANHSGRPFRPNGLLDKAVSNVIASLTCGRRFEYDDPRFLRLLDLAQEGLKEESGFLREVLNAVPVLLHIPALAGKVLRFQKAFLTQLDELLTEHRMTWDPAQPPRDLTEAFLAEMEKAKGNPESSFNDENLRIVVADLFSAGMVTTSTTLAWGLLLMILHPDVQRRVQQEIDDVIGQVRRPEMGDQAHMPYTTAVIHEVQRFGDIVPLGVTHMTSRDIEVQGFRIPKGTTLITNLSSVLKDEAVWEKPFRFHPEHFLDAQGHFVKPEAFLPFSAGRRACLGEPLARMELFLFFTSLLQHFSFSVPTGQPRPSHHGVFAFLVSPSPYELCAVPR

Structure (SMILES)	Potency
SCc1ccccc1	inactive
CCC(C)(C)c1ccc(O)c(C(C)(C)CC)c1	35.2 µM (active) and 31.7 µM (active)
C1CCNCC1	inactive
C[N+]1(CCC(C(N)=O)(c2ccccc2)c2ccccc2)CCCCC1	8.71 µM (active)
CCOP(=S)(OCC)Oc1ccc(S(C)=O)cc1 (stereo not given)	inactive
CCCN(CCC)c1c([N+](=O)[O-])cc(C(C)C)cc1[N+](=O)[O-]	inactive
Nc1cccc2ccccc12	31.9 µM (active) and 31.7 µM (active)
C[Si](Cn1cncn1)(c1ccc(F)cc1)c1ccc(F)cc1	26 µM (active) and 31.7 µM (active)
CC(C)(C#N)C(C)(C)C#N	inactive
CN1C[C@H](C(=O)N[C@]2(C)O[C@@]3(O)[C@@H]4CCCN4C(=O)[C@H](Cc4ccccc4)N3C2=O)C=C2c3cccc4[nH]cc(c34)C[C@H]21	28.4 µM (active) and inactive
C#CC(O)(C=CCl)CC (stereo not given)	inactive
Cc1nnc(-c2ccccc2)c(=O)n1N	inactive
Nc1ccc2c(c1)Cc1ccccc1-2	62.9 µM (active)
O=C(O)c1ccc(=O)[nH]c1	inactive
CON(C)C(=O)Nc1ccc(Cl)cc1	inactive
CCCCCl	18.3 µM (active)
CC(C)(C)CC(C)(C)c1ccc(O)cc1	39.9 µM (active) and inactive
COCc1cnc(C2=NC(C)(C(C)C)C(=O)N2)c(C(=O)O)c1 (stereo not given)	inactive
CC(C)(c1ccccc1)c1cc(-n2nc3ccccc3n2)c(O)c(C(C)(C)c2ccccc2)c1	inactive
CC(C)(C)NCC(O)c1cc(Cl)c(N)c(C(F)(F)F)c1 (stereo not given)	15.5 µM (active)

Structure (SMILES)	Potency
C=CCOCC1CO1 (stereo not given)	inactive
CCCCNC(=O)OCC#CI	31.6 µM (active) and 35.6 µM (active)
Cc1ccc2c(C)cccc2c1	inactive
COc1ccccc1N1CCNCC1	inactive
CCOc1cccc(C2(N3CCN(c4ccccc4)CC3)CCC(C)CC2)c1 (stereo not given)	inactive
CCCSP(=S)(OCC)Oc1ccc(SC)cc1 (stereo not given)	25.2 µM (active)
O=S(=O)(Cl)Cl	inactive
C[N+](C)(C)CCOC(=O)C(O)(c1ccccc1)c1ccccc1	15.5 µM (active)
CN1CC[C@]23c4c5ccc(O)c4O[C@H]2[C@@H](O)CC[C@H]3[C@H]1C5	44 µM (active)
O=C1NC(=O)C(=O)C(=O)N1	inactive
CNC(=O)Oc1cccc(N=CN(C)C)c1	79.6 µM (active)
Cc1cccc(C)c1NC1=NCCCS1	11 µM (active)
CC(C)c1ccc(NC(=O)N(C)C)cc1	inactive
ClCc1ccccc1Cl	inactive
C=CC(=O)OCC	inactive
CCC1(C2=NCCN2)Cc2ccccc2O1 (stereo not given)	15.5 µM (active)
CC[N+]1(C)CCCC(OC(=O)C(O)(c2ccccc2)c2ccccc2)C1 (stereo not given)	2.75 µM (active)
CC(CC(C(N)=O)(c1ccccc1)c1ccccc1)N(C)C (stereo not given)	6.17 µM (active)
C#C[C@]1(O)CC[C@H]2[C@@H]3CCC4=CC(=O)CCC4=C3C=C[C@@]21CC	5.49 µM (active)
COC1CC(=C(c2cccs2)c2cccs2)C[N+](C)(C)C1 (stereo not given)	0.309 µM (active)
